An excerpt weighted towards active compounds, which were near 3.4% of everything screened.
MITF primary – MITF inhibitors, primary screen, biochemical, AlphaScreen, human; inhibition, % at 2.6 µM; Microphthalmia-associated transcription factor (Homo sapiens), O75030; AID 1259374, 2018; 650,000 tested, 0.91% active; AlphaScreen MITF homodimerization, bead proximity signal; in the data active means inhibition above about 50%
TEAD-YAP block – TEAD-YAP interaction inhibition, primary screen, TEAD-YAP interaction inhibitor project, luminescence, HEK-TIYL cells; TEAD-Gal4/YAP UAS-luciferase luminescence; inhibition, % at 9.12 µM; 640,000 tested, 1.4% active; in the data active means inhibition above about 32%
GPR151 ag – activators of human GPR151, primary screen, cell-based, PathHunter beta-arrestin, luminescence; activation, % at 11.2 µM; G-protein coupled receptor 151 (Homo sapiens), Q8TDV0; 650,000 tested, 1% active; AID 1508602, 2020; PathHunter beta-arrestin GPR151 cells; in the data active means activation above about 4.9%
FBW7 act – FBW7 E3 ligase activators, primary screen, biochemical, AlphaScreen, human; AID 1259310, 2017; normalized activity (activation), % at 26.1 µM; 650,000 tested, 0.13% active; AlphaScreen FBW7–phospho-cyclin E peptide binding, activator screen; F-box/WD repeat-containing protein 7 (Homo sapiens), Q969H0; in the data active means normalized activity above about 1.9%;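 further: purified mutant Fbw7 with reduced substrate affinity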
Target sequence (Q969H0 whole entry, looked up): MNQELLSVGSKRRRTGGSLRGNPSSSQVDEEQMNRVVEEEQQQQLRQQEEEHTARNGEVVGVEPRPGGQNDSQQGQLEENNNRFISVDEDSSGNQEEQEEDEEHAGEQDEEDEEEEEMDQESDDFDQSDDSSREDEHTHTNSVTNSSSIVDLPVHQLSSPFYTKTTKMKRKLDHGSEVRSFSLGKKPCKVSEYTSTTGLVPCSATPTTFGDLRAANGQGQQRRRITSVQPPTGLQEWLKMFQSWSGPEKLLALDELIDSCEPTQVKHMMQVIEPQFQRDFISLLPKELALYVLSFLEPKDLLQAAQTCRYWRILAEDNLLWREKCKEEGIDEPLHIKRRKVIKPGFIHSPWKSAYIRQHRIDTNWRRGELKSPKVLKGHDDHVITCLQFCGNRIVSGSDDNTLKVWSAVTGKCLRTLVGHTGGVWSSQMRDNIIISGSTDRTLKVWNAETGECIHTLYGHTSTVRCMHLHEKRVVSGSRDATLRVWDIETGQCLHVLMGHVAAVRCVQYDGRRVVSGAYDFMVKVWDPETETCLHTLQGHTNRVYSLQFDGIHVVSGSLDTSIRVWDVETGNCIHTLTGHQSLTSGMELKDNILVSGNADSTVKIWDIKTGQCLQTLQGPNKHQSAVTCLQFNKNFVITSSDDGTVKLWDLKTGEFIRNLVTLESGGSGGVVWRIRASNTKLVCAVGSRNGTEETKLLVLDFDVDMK
A number is an active result; . = inactive.

SMILES	MITF primary	TEAD-YAP block	GPR151 ag	FBW7 act
CCOC(=O)C(C)OC(=O)c1ccc(Cl)c([N+](=O)[O-])c1 (centres undefined)	.	.	.	.
CC(C)OC(=O)c1sc2nc(-c3ccccc3)ccc2c1N	.	84	.	.
COc1ccc(CN2CCN(CCCc3ccccc3)C(CCO)C2)c(O)c1 (centres undefined)	.	.	.	.
CC(=O)Nc1ccccc1C(=O)C(=O)NC1CCCCC1C (centres undefined)	.	.	.	.
CC(=O)Nc1c(C(C)=O)c(C)nc2ccccc12	.	.	.	.
O=C(Nc1sc2c(c1C(=O)O)CCCC2)c1ccc(F)cc1	.	36	.	.
Cc1cccc(NC(=O)c2cccc([N+](=O)[O-])c2C)c1C	.	.	.	.
O=S(=O)(Nc1nccs1)c1ccc(Nc2nnc(-c3ccc(Cl)cc3)c3ccccc23)cc1	.	.	.	.
Cc1ccc(NC(=O)C2CCN(C(=O)c3n[nH]c4ccccc34)CC2)cc1C	.	.	.	.
COc1ccc2c(c1)C(=NNC(N)=S)c1cc(OC)ccc1-2	.	50	.	.
O=C1CCCN1CCCNc1nc(N2CCOCC2)nc2c1ncn2-c1ccccc1	.	67	.	.
NC(=O)c1ccc(-c2nc(NCc3nc4ccccc4[nH]3)c3ncn(-c4ccsc4)c3n2)cc1	.	83	.	.
CC1CCCN(C(=O)c2cccc(Cl)c2)C1 (centres undefined)	.	.	.	.
Cc1nc(C)c2c(=O)cc(-c3ccccc3)[nH]c2n1	.	52	.	.
CCOc1ccc(N2C(=O)N(c3cccc([N+](=O)[O-])c3)C3CS(=O)(=O)CC32)cc1 (centres undefined)	.	.	.	.
Cc1ccc2nc(-c3ccc(Cl)c(NC(=O)Cc4ccccc4)c3)oc2c1	.	.	.	.
Fc1cccc(/C=N/Nc2ncnc3nc[nH]c23)c1	.	.	.	.
Cc1ccc(C2CC(=O)n3c(nc4ccccc43)N2)cc1 (centres undefined)	.	.	.	.
Cc1ccc(Nc2nc(NCc3ccccc3)c3ccccc3n2)cc1	.	36	.	.
COc1ccc(-n2c(=C(C#N)C#N)s/c(=C/c3ccc(NC(C)=O)cc3)c2=O)cc1	.	.	.	.
COCCn1c(SCC(=O)Nc2ccc(C)cc2)nnc1C(C)C	.	.	.	.
COc1ccc2nc3oc(C(=O)N4CCOCC4)cc3cc2c1	.	64	.	.
O=C(Nc1cccc(O)c1)c1cc(-c2ccc(F)cc2)on1	.	89	.	.
O=C(CN1C(=O)c2ccccc2C1=O)Nc1nnc(COc2ccc(Cl)cc2)s1	.	.	.	.
Cc1ccc2c(c1)sc1nc(-c3ccccc3)cn12	.	96	.	2.4
SMILES	MITF primary	TEAD-YAP block	GPR151 ag	FBW7 act
Cc1nonc1C(=O)N/N=C/c1ccc(O)cc1O	82	.	.	.
COc1ccc(NC(=O)Cc2ccc(OC)c(OC)c2)c(OC)c1	.	.	.	.
COc1cc(NC(=O)c2ccc3nc(-c4ccc(C(=O)N5CCN(C)CC5)cc4)sc3c2)cc(OC)c1OC	.	52	.	.
COc1cc(NC(=O)c2ccc3nc(-c4ccc(N5CCN(C)CC5)cc4)sc3c2)cc(OC)c1OC	.	62	.	.
c1ccc(Nc2nc(Nc3ccc(N4CCOCC4)cc3)c3[nH]cnc3n2)cc1	.	47	.	.
NC(=O)c1cccc2c1NC(C(=O)O)C1CC=CC21 (centres undefined)	57.0	.	.	.
Cc1cccc(C)c1-n1c(SCc2ccccc2F)nc2c(sc(=S)n2CCc2ccccc2)c1=O	.	.	.	.
Cn1cc(-c2ccc3cnc(Nc4ccc(-n5cnc(-c6ccccn6)n5)cc4)nc3c2)cn1	.	96	.	.
COc1ccc(OC)c(C2CC(=O)c3c([nH]c(C(=O)OC(C)C)c3C)C2)c1 (centres undefined)	.	50	.	.
O=C(N/N=C/c1c(O)ccc2ccccc12)c1ccc(=O)[nH]n1	67.8	86.2	.	.
Cc1ccc(/C=C2\SC(=S)N(CCCC(=O)O)C2=O)o1	.	53	.	.
Cc1ccc(-c2c[n+]3c(n2-c2ccccc2)SCC3)cc1	.	56	.	.
O=C1CC(c2ccccc2C(F)(F)F)C2=C(CC(c3cccs3)CC2=O)N1 (centres undefined)	.	.	.	.
O=c1c2sc(=S)n(-c3ccccc3)c2nc(SCc2nc3ccccc3[nH]2)n1-c1ccccc1	.	33	.	.
COc1ccc(Cl)cc1S(=O)(=O)N1CCN(Cc2ccc(F)cc2)CC1	.	.	.	.
COCc1cc(C)nc2sc(C(=O)c3ccccc3)c(N)c12	.	.	.	.

Bioassay records (PubChem BioAssay)
